# From PubChem BioAssay
# Rows were chosen to be rich in hits. Some 19% of all compounds tested hit in one or more screens of this group.
# TDP1 cell CPT – growth inhibition of DT40 Tdp1-/-;hTDP1 cells with camptothecin (screen for TDP1 inhibitors) | 420,000 compounds, 12% hits | chicken DT40 Tdp1-/-;hTDP1 cells + 20 nM CPT, ATP luminescence, 48 h | Potency, µM (top dose mostly 46.2 µM), actives largely listed as inhibitors; also: nearly all actives have a fitted effect of over 55% in size
#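 Cell growth measured by CellTiter-Glo luminescence after a minimum 48 h, 37 C compound exposure with 20 nM CPT in Tdp1-knockout DT40 cells stably expressing hTDP1, seeded 400/well; qHTS titration format.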
# DT40 TDP1 no CPT – qHTS for Inhibitors of human tyrosyl-DNA phosphodiesterase 1 (TDP1): qHTS in cells in absence of CPT | DT40 Tdp1-/- hTDP1 cells, no CPT, ATP luminescence, 48 h | Potency, µM (doses to about 46.2 µM), most hits filed as inhibitors | 420,000 compounds, 15% hits; also: nearly all actives have a fitted effect of over 55% in size
#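 Chicken DT40 Tdp1-/- cells complemented with human TDP1, screened without camptothecin (DMSO vehicle only), 400 cells/well. Compounds pin-transferred, cells incubated at 37 °C for at least 48 hr. Growth read as ATP-dependent luminescence (CellTiter-Glo, 30 min at RT).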
# HT1080NT lethal – kills 2HG-producing HT-1080-NT fibrosarcoma cells | Potency, µM (titrated, usually from 46.1 µM), hits mostly cytotoxic | HT-1080-NT fibrosarcoma viability, CellTiter-Glo ATP luminescence, 48 h | 360,000 compounds, 1.6% hits;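 also: NT is the 2HG producing partner of a matched IDH1 knockdown line; nearly all actives have a fitted effect of over 55% in size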
#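 HT-1080-NT; 750 cells/well; 5% FBS RPMI; 48 h compound, 37 degrees C; CellTiter-Glo luminescence; curve fitting and curve-class assignment.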
# ELG1 repair inh – ELG1-dependent DNA repair inhibition | HEK293T ELG1-luciferase reporter, luminescence, 16 h; DNA damage induced by 5-fluorouridine | Potency, µM (highest dose often 46.1 µM), hits mostly inhibitors | AID 504467 | 330,000 compounds, 2.3% hits; also: nearly all actives have a fitted effect of over 55% in size
#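 HEK293T cells expressing luciferase-tagged ELG1 (2,000/well) received 5-Fluorouridine plus compound or DMSO for 16 hr at 37 °C. Luciferase was read by ONE-Glo luminescence after 30 min at room temperature.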
# HT1080 IDH1KD tx – kills HT-1080 cells with IDH1 knockdown. HT-1080 IDH1 knockdown viability, ATP luminescence, 48 h. Potency, µM (highest dose often 46.1 µM), usual class: cytotoxic. 360,000 compounds, 2% hits. AID 686971
#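 CellTiter-Glo luminescence after 48 h compound exposure at 37 degrees C of IDH1-knockdown HT-1080 cells in 5% FBS RPMI. %Activity scaled between DMSO wells and cell-free media wells, with curves fitted and assigned curve classes.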
# IL1B secr inh – blocks inflammasome-driven IL-1 beta release | 360,000 compounds, 4.7% hits | activity change, % at 57.5 µM | THP-1 LPS/ATP IL-1B secretion, AlphaLISA, 16 h; hits give low values | AID 743279; in the data active = activity change below about -50%; inconclusive = mostly about -30% to -49%
#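 THP-1 cells pretreated 1 hr with compounds (up to 57.5 uM final), then stimulated with LPS (250 ng/mL final) plus ATP (1.25 mM final); secreted IL-1B measured by AlphaLISA after 16 hr, decreased signal indicating inhibition.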
# Hits are given with their value; - = inactive; ? = inconclusive; . = not tested or not shown; [ ] = remark or other dose. Unless noted, calls follow the shape of the dose curve; as a rule, active = well fitted curve in the direction sought with a large enough effect; inconclusive = small, poorly fitted or top-dose-only effect, or another doubt; inactive = no such curve, though single readings can be large; an effect the other way counts as inactive or inconclusive.
SMILES,TDP1 cell CPT,DT40 TDP1 no CPT,HT1080NT lethal,ELG1 repair inh,HT1080 IDH1KD tx,IL1B secr inh
CN(C)c1ccc(C(O)Cc2nc3ccccc3n2C)cc1 (stereo unspecified),-,-,-,?,-,-54
Cc1ccc(NC(=O)c2ccccc2O)cc1,?,?,?,?,?,-
Cc1cc(N2CCCC2=O)ccc1S(=O)(=O)N1CCOCC1,-,?,-,-,-,-
COc1ccc(Cc2c(C3CCCCC3)nc3c(Cl)cc(C(F)(F)F)cn23)c(C)c1,18µM,?,?,.,?,-
Cc1cccc(C)c1NC(=O)C1(C)CSCC(=O)N1Cc1ccco1 (stereo unspecified),-,-,-,.,-,-
CC(=O)N/C(=C\c1ccccc1)C(=O)OCC(=O)NC(C)C12CC3CC(CC(C3)C1)C2 (stereo unspecified),15µM,21µM,-,-,-,?
Cc1cccc2sc(NC(=O)C3CCN(C(=O)c4ccco4)CC3)nc12,?,?,?,13µM,-,-
CCCN(Cc1ccccc1)C(=S)Nc1cccc(C)c1C,?,?,-,-,-,-
O=C(NC1CCCc2ccccc21)C1CCN(C(=O)c2sccc2-n2cccc2)CC1 (stereo unspecified),15µM,?,-,?,-,-
O=c1c2nnn(-c3ccc(Br)cc3)c2ncn1Cc1ccccn1,-,-,-,-,-,-
COc1ccc([C@H]2CC(=O)C=C(c3cc(Cl)ccc3OC)C2)cc1,13µM,?,?,?,?,-
COc1ccc(CNC(=O)CCS(=O)(=O)c2cc(Br)cc3c2N(C(C)=O)C(C)C3)cc1 (stereo unspecified),-,?,.,.,.,.
COc1cccc(/C=N/NC(=O)c2c(-c3ccccc3)noc2C)c1O,4.1µM,4.6µM,-,?,?,-
COc1ccc(C2=Cc3ccccc3C(CC(=O)C3CC3)N2c2ccc(-c3cc(OC)c(OC)c(OC)c3)cc2)cc1 (stereo unspecified),-,-,-,.,-,-
Cc1ccc(-c2cc(C(=O)NCC3CCCO3)no2)cc1 (stereo unspecified),?,-,-,?,-,-
O=C(Nc1c(C(=O)c2ccccc2)oc2ccccc12)c1cc(-c2ccccc2O)n[nH]1,21µM,18µM,?,-,18µM,-
COc1ccccc1NC(=O)Cn1c(=O)n(Cc2ccco2)c(=O)c2oc3ccccc3c21,?,15µM,.,.,.,.
CCOC(=O)c1cc2c(=O)n3ccccc3nc2n(Cc2ccco2)c1=NC(=O)c1ccc(C)c(C)c1,-,?,.,.,.,.
Cc1noc(C)c1COc1ccccc1C(=O)NNC(=O)c1ccccc1F,-,-,-,-,-,-
Cc1ccc(CNC(=O)COC(=O)c2cccc(S(=O)(=O)N3CCCCC3)c2)cc1,-,-,-[9.24 µM],-,-,-
CCNC(=S)NNC(=O)c1cc(-c2ccc(OCC)cc2)nc2ccccc12,5µM,4.5µM,3.5µM,?,5µM,-
Cc1ccc(-c2nnc(Nc3ccc(Cl)cc3)c3ccccc23)cc1S(=O)(=O)NCC1CCCO1 (stereo unspecified),?,20.6µM,.,.,.,.
CCN(CC)CCNS(=O)(=O)c1ccc(C(=O)NN)cc1,-,?,-,-,-,-
COc1ccc(NC(=O)CN(c2cccc(C)c2C)S(=O)(=O)c2ccccc2)cc1OC,23µM,?,.,.,.,.
COc1ccc(S(=O)(=O)N2CCN(CC(=O)Nc3sccc3C(N)=O)CC2)cc1OC,?,23µM,-,?,-,-
CN(CCOc1ccccc1Cl)Cc1ccccc1,?,-,-,-,-,-
COc1ccc(OC)c(NC(=O)Cc2coc3ccc4ccccc4c23)c1,?,13µM,-,?,-,-
Cc1c(C)n2c(SCC(=O)N3CCOCC3)nnc2[nH]c1=O,-,-,-,-,-,-
Cc1ccc(CN2CCN(/N=C/c3ccc(C(=O)O)cc3)CC2)cc1,-,-,-,-,-,-
CC(C)c1ccc(NC(=O)c2ccc3oc(=O)c(S(=O)(=O)c4ccc(F)cc4)cc3c2)cc1,?,7.3µM,.,.,.,.
